Results published in paper PMC4336329 (PLoS ONE, 2015).
Screen size: about 310,000 compounds; about 14,000 (4.5%) showed an effect of 50% or more. Effects have a minus sign here. The sample holds strong results, similar compounds and a random draw of the others, so the mix is not that of the screen.

Target: human ether-à-go-go-related gene (hERG) potassium channel (human, UniProt Q12809)
Test: primary screen, population patch clamp on CHO cells stably expressing hERG; higher = less effect of the substance
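Also: peak tail current of the secondary pulse compared with the same well before compound.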

Sequence of human ether-à-go-go-related gene (hERG) potassium channel (Q12809 whole entry, looked up): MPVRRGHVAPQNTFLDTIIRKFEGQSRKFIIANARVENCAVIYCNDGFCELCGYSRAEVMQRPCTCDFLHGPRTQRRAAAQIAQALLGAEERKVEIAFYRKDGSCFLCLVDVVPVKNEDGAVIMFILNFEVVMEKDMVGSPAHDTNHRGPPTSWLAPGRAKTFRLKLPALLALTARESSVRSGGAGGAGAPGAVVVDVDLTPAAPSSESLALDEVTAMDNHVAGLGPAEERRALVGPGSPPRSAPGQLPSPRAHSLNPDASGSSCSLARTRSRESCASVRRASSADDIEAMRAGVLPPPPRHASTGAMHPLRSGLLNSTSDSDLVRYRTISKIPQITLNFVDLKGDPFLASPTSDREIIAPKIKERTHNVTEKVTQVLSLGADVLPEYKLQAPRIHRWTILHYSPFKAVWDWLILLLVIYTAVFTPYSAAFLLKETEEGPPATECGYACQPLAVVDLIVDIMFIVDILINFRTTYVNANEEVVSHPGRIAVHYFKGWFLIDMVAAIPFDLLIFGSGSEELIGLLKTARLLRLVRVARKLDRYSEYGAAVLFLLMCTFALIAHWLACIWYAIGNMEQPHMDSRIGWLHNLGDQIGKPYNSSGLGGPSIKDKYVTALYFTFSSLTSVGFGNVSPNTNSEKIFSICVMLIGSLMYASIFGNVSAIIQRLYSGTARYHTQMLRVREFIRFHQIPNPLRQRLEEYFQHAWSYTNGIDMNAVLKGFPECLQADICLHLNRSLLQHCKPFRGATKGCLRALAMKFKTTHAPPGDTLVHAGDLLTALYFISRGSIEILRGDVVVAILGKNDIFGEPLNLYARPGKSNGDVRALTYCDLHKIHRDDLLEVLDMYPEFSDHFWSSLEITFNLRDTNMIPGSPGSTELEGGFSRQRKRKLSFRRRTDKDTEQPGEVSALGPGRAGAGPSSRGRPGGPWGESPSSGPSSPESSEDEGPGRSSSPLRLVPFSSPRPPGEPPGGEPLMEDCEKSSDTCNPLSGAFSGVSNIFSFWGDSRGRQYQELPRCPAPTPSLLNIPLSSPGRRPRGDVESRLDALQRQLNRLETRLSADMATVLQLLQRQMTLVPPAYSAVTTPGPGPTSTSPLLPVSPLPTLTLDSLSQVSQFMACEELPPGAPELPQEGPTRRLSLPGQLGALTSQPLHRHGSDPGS

SMILES	hERG current change (%, negative = inhibition) at 10uM [%]
Cc1cc(C)n2nc3nc(N4CCCC4)nc(-c4ccccc4)c3c2n1	7.37
O=C(CSc1nnc(NC(=O)c2ccco2)s1)NC1CCCCC1	2.07
CN(Cc1ccccn1)C(=O)C1CCC(=O)N(Cc2cccc(C(F)(F)F)c2)C1 (stereo not shown)	-15.7
S=C(Nc1ccc(Br)cc1Cl)NN1CCOCC1	-8.03
Cc1ccc(Oc2cc(NN3CCCCC3)c([N+](=O)[O-])cc2[N+](=O)[O-])c([N+](=O)[O-])c1	-10.3
O=C(NNC(=S)NC(=O)c1ccccc1[N+](=O)[O-])c1ccc(Cl)cc1Cl	-58.2
FC(F)(F)c1ccc(C2[C@H]3CN(CC4CCCCC4)[C@H](c4ccccc4)C34CC2(c2cccnc2)C4)cc1 (stereo partly shown)	0.391
O=S(=O)(Nc1nc2ccccc2nc1Nc1ccc(N2CCOCC2)cc1)c1cc(Cl)ccc1Cl	-0.376
O=C(Cn1cnc([N+](=O)[O-])c1)NCc1ccc(F)cc1	7.86
CCN1CCC(N2CCN(c3ccc(Cl)cc3)CC2)CC1	-18.8
c1coc(Cn2c(-c3ccco3)nc3ccccc32)c1	-10
Cc1ccc(S(=O)(=O)N2CCN(C(=O)CCn3nc(C)c(C)c3C)CC2)cc1	11.1
Cc1nnc(SCC(=O)N2CCCC2)n(N)c1=O	14.1
O=C(NCCCn1ccnc1)C(Cl)(Cl)Cl	-0.517
CCN(CC)S(=O)(=O)c1ccc(NC(=O)Cn2cnc3ccccc3c2=O)cc1	-32.8
Cc1ccc(CNC(=O)CN2C(=O)COc3ccc(C)cc32)cc1	-5.06
Cc1ccc(-n2cc3ccc([N+](=O)[O-])cc3n2)cc1	5.28
O=C(CCC1CCCCC1)NCc1ccccn1	-10.8
O=c1[nH]c2ccccc2n1CCCOc1ccccc1	4.34
C[C@@H](NC(=O)c1[nH]cnc1C(=O)Nc1nccs1)c1ccccc1	-3.32
COc1ccc(OCC(=O)Nc2ccc3c(c2)nc(CN2CCCC2)n3C)cc1	-26.9
Nc1nc2n(n1)C(c1ccccc1Cl)CC(c1ccc(F)cc1)N2 (stereo not shown)	-25.1
CO/N=C/C(C#N)=C/c1cc(C(=O)c2ccccc2)cn1C	18.4

SMILES	hERG current change (%, negative = inhibition) at 10uM [%]
Cc1nn2c(COc3ccc(NC(=O)c4ccccc4)cc3)nnc2c2ccccc12	4.38
Cc1ccc(-c2cc(-c3ccccc3)no2)c(O)c1	17.4
O=C(c1ccco1)N1CCN(C(=O)C2Cc3ccccc3CN2S(=O)(=O)c2ccc(F)cc2)CC1 (stereo not shown)	-70.6
COc1ccccc1C1CC(c2ccc(NS(C)(=O)=O)cc2)=NN1C(=O)c1ccccc1 (stereo not shown)	-50.9
OCCC1CN(Cc2cccc(O)c2)CCN1CCc1ccccc1 (stereo not shown)	-24.4
COc1ccc(C(=O)NCC(=O)OCC(=O)c2cc(OC)c(OC)c(OC)c2)cc1OC	28.5
c1cnc2ccc(C(c3nnnn3C3CCCCC3)N3CCN4CCCC4C3)cc2c1 (stereo not shown)	-109
CN(CC(=O)Nc1ccc(F)c(F)c1)S(=O)(=O)c1cccc2nsnc12	-26.1
Cc1ccc(C(=O)N/C(=C\c2ccccc2)C(=O)NCCN2CCOCC2)cc1	-62.4
CCN(CCn1cccn1)C(=O)c1cc(COc2ccc(F)cc2Cl)on1	-15.4
CC1(C)CC2CC(C)(CN2C(=O)COC(=O)CNC(=O)c2ccc(Cl)c(Cl)c2)C1 (stereo not shown)	-20.9
c1coc(CNc2nc(-c3cccs3)cs2)c1	-9.83
Cc1ccccc1Cn1c(CN2CCc3ccccc3C2)nc2c1c(=O)n(C)c(=O)n2C	-15.9
C=CCN(C(=O)CSc1nc2c(sc3ccccc32)c(=O)n1CCN(CC)CC)c1ccccc1	-77.4
Cc1cc(=O)oc2ccc(OCC(=O)N(Cc3ccc(F)cc3)Cc3ccco3)cc12	-58.8
Cc1ccc(N=C2NC(=O)C(CO)(CO)S2)cc1	16.1
CN(Cc1cn[nH]c1-c1cc2ccccc2o1)CC1CCOCC1	-66.4
CCOC(=O)C1(Cc2ccccc2)CCN(Cc2cccc3c2OCO3)CC1	-36.7
CCN(CC)S(=O)(=O)c1ccc2c(c1)c(=O)c(C(=O)NCCc1ccccc1)cn2C	-0.204
Cc1ccc(/C=C/C(=O)N2CCCC(C)C2)cc1 (stereo not shown)	-8.25
O=C(COC(=O)[C@H](Cc1ccccc1)N1C(=O)c2ccccc2C1=O)Nc1ccc2c(c1)OCO2	-8.45
Cc1ccc(S(=O)(=O)N(C)c2ccc(C(=O)O)cc2)cc1	-17.1
CCCNC(=O)NCc1ccc(N2CCCC2=O)cc1	8.43

SMILES	hERG current change (%, negative = inhibition) at 10uM [%]
Cc1nc(NCc2ccco2)c2oc3ccccc3c2n1	-29.8
OCCCc1cn(-c2ccccc2)c2ccccc12	7.41
CCOC(=O)C1CCN(S(=O)(=O)c2ccc3[nH]c(=O)ccc3c2)CC1	-45.3
Cc1ccc(S(=O)(=O)N2CCOCC2)cc1C(=O)NCc1ccccc1CN1CCCC1	-53
O=C(NCc1ccncc1)c1cccc(F)c1	0.361
CCS(=O)(=O)N1CCN(c2ccc([N+](=O)[O-])c(NCc3cccnc3)c2)CC1	-49.1
O=c1cc(CN2CCN(S(=O)(=O)c3ccc4c(c3)OCCO4)CC2)c2ccc(O)cc2o1	-4.32
COc1ccc(Cl)cc1NC(=O)c1cc(-c2ccc(C)cc2O)n[nH]1	15.9
COc1cc2cc(CN(CCCN3CCOCC3)Cc3nnnn3Cc3ccccc3)c(=O)[nH]c2cc1OC	-20.2
CN(Cc1nc(-c2ccncc2)no1)S(=O)(=O)c1ccc(Br)cc1	-58.1
O=C(NNCC(O)COc1ccccc1)c1ccccc1 (stereo not shown)	1.06
COCCNC(=O)/C(C#N)=C/c1c(N2CC(C)OC(C)C2)nc2ccccn2c1=O (stereo not shown)	-0.67
COc1ccc(/C=C/C(=O)N2CCCc3ccccc32)cc1	-16.8
COc1cc(CN2CCN(Cc3cn(C)c4ccccc34)CC2CCO)cc(OC)c1 (stereo not shown)	-43.7
CS(=O)(=O)Nc1ccc(C2=NN(C(=O)c3ccco3)C(c3cccc(F)c3)C2)cc1 (stereo not shown)	-78.3
CCCn1c(=O)c(C(=O)Nc2ccccc2C(=O)OC)c(O)c2ccccc21	5.91
O=C(c1ccccc1-c1nc(-c2ccc(Cl)cc2)no1)N1CCCC1	0.639
CCCCC1=CC2=CC(=O)C(C)(OC(=O)CC)C(=O)C2=CN1Cc1ccc2c(c1)OCO2 (stereo not shown)	-55.3
CCN(CC(=O)Nc1ccc(NC(C)=O)cc1)C(=O)c1cccc2ccccc12	1.23
COc1ccc(N2C(=O)CC(NCCNc3ccc([N+](=O)[O-])cn3)C2=O)cc1 (stereo not shown)	-34
O=c1ccc(-c2nc3ccccc3n2Cc2ccccc2Cl)c[nH]1	-11.9
O=C(NCC1CCCO1)c1ccc2c(=O)n(Cc3ccc(Cl)cc3)c(=S)[nH]c2c1 (stereo not shown)	6.02
Br.O=[N+]([O-])c1ccc(CSC2=NCCN2)cc1	-15.3

SMILES	hERG current change (%, negative = inhibition) at 10uM [%]
COc1ccc(C(C)=O)cc1CSC(=N)N.Cl	9.4
COC(=O)c1c(NC(=O)CC2SCC(C(=O)OC)NC2=O)sc2c1CCCC2 (stereo not shown)	-5
CCc1nc(SCC(=O)NCCc2ccccc2)n[nH]1	-3.42
CC(C)Cn1c(N)c(C(=O)COC(=O)c2ccc3ccccc3n2)c(=O)n(C)c1=O	-59.9
CCCc1ccc(S(=O)(=O)N2CCN(C(C)C(=O)NCc3ccc(OC)cc3)CC2)cc1 (stereo not shown)	-57.4
CC1(C)CCCC2=C1CC1C(=O)N(Cc3cccnc3)C(=O)C1C2 (stereo not shown)	-5.71
O=C(O)C1=C[C@H](c2coc3ccccc3c2=O)C[C@H](OCCCCO)O1	3.91
CN(C)c1ccc(-c2nc3cc(N)ccc3o2)cc1	6.31
CC(=O)Nc1ccccc1-c1nc2cc(C#N)c(C#N)cc2[nH]c1=O	-4.17
Cn1c(N2CCOCC2)nc2c1c(=O)n(Cc1ccc(Cl)c(Cl)c1)c(=O)n2C	-50.5
O=C(N/N=C/c1cc([N+](=O)[O-])ccc1O)C1C2CCCCC21 (stereo not shown)	3.28
COc1ccc(N2CCN(C(=O)C3(S(=O)(=O)c4ccc(C)cc4)CC3)CC2)cc1	-53.7
CC(=O)NC1C(OCc2cccc(Br)c2)OC(COC(C)=O)C(OC(C)=O)C1OC(C)=O (stereo not shown)	-12.4
COc1ccc(CCNS(=O)(=O)c2ccc3c(c2)CCN3C(=O)C2CC2)cc1OC	0.919
O=C(COC(=O)c1ccccc1)Nc1cc(S(=O)(=O)N2CCCCCC2)ccc1Cl	7.5
CCN(CC)C(=O)C(C(=O)c1cccc([N+](=O)[O-])c1)n1cc(Cl)ccc1=O (stereo not shown)	24.8
Cc1ccc(NC(=O)C(=O)NCCN2CCN(C(=O)C(c3ccccc3)c3ccccc3)CC2)cc1	-9.93
O=C(NC1CCCCCC1)c1c(O)c2ccccc2[nH]c1=O	8.34
O=C(CC1CCCC1)Nc1cc(S(=O)(=O)N2CCOCC2)ccc1O	4.05
CCOc1ccc(N2C(=O)CC(NCCNc3ccc([N+](=O)[O-])cn3)C2=O)cc1 (stereo not shown)	-77.5
COc1ccc(S(=O)(=O)N2CCCCCC2)cc1C(=O)N(C)Cc1ccccc1F	-53.2
COc1ccccc1CNC(=O)c1cccc(N(C)C)c1	-2.52
